Jurkat NFkB inh – inhibitors of induced NF-kB luciferase reporter, primary screen, TCR NF-kB activation inhibitor project, cell-based, luminescence, uHTS. inhibition, % at 4 µM. Jurkat, PMA/ionomycin-induced NF-kB luciferase reporter. 330,000 tested, 0.53% active; in the data active means inhibition above about 50%
697 NFkB inh – inhibitors of PMA/ionomycin-induced NF-kB reporter, 697 cells, primary screen, B-cell NF-kB inhibitor project, cell-based, luminescence, uHTS. 330,000 tested, 0.33% active. 697 B-cell NF-kB luciferase reporter, 16 h. inhibition, % at 4 µM; in the data active means inhibition above about 35%
SMARCA2 activ – SMARCA2 (BRM) function activators, primary screen, cell-based, luminescence, high throughput. 370,000 tested, 1% active. AID 652017, 2013. activation, % at 9.1 µM. MG213 cells, MMTV-luciferase reporter, dexamethasone, overnight; in the data active means activation above about 7.8%;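 further: 0% = vehicle wells and 100% = reference activator wells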
esBAF inh – Bmi1 luciferase reporter increase in mESCs, primary screen, esBAF inhibitor project, mouse ES cells, Bmi1 luciferase knock-in, single point | 24 h; 100% = twice the neutral-well signal | reporter increase, % at 12.5 µM | 350,000 tested, 2% active | AID 602393, 2012; in the data active means activation above about 40%;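 further: 0% = median of the plate's neutral control wells and 100% = double that signal; a rise in the Bmi1 reporter signal indicates esBAF inhibition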
Gli-Sufu antag – Gli-Sufu pathway antagonists, primary screen, luciferase luminescence, Sufu-KO-LIGHT cells, uHTS | Sufu-KO-LIGHT fibroblasts, Gli luciferase reporter luminescence | inhibition, % at 5 µM | 340,000 tested, 0.74% active;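 active means inhibition above about 55%, limit read from the data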;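 further: 0% = DMSO-treated cells and 100% = wells with medium but no cells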
SMARCA2 conf – SMARCA2 (BRM) function activators, confirmation, cell-based, luminescence, triplicate; MG213 cells, MMTV-luciferase with dexamethasone, overnight; MG213 cells expressing E1A, Rb sequestered; DMSO wells 0%, reference activator 100%; activation, % at 9.1 µM; shares compounds with SMARCA2 activ; 3,500 tested, 30% active;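 active means activation above its plate's cutoff, the mean activation of tested wells plus 3 SD, cut at about 7.9% in these data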
VP16 Luc act – GAL4-VP16 luciferase reporter activation, counter-screen for SMARCA2 (BRM) activator project, cell-based, pG5luc, luminescence, high throughput | shares compounds with SMARCA2 activ | HEK293 GAL4-VP16 pG5luc reporter; scaled: DMSO wells 0%, SAHA wells 100% | activation, % at 9.1 µM | 3,500 tested, 41% active;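 active means activation above the solvent-only control well mean plus 3 SD, averaged across control plates, cut at about 5.2% in these data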
Starred values were filed as active, the others as inactive; ? = inconclusive; / = no result shown. Only some compounds are listed: those with a hit (about 3.3% of all), similar ones and a draw of the others.

SMILES	Jurkat NFkB inh	697 NFkB inh	SMARCA2 activ	esBAF inh	Gli-Sufu antag	SMARCA2 conf	VP16 Luc act
NC(=O)c1ccsc1NC(=O)c1ccc([N+](=O)[O-])o1	-29	-7	8.3*	10	-4	18*	5
O=c1c2cc(NC(=S)NCc3ccccn3)ccc2nc2n1CCCCC2	10	6	-2	/	23	/	/
C[C@H](NS(=O)(=O)c1ccc2c(c1)OCCCO2)C(=O)N1CCN(Cc2ccc(C#N)cc2)CC1	2	3	8.8*	-10	-4	-4	1
O=C(COc1ccccc1Cl)NC(=S)Nc1ccccc1N1CCCC1	3	-8	11*	6	4	-3	0
Cc1ccc(C(=O)N=c2sccn2C)cc1C	-150	-109	5	/	-125	/	/
C[C@@H]1CN([C@@H](C)CO)C(=O)c2cccc(NC(=O)c3cnccn3)c2O[C@H]1CN(C)Cc1ccc(Cl)c(Cl)c1	/	/	/	5	/	/	/
c1ccc(CSc2ccc(-c3ccco3)nn2)cc1	-65	-72	10*	/	-89	8.3*	8.5*
Cn1c2ccccc2c(=O)c2cc(C#Cc3ccc(N)cc3)ccc21	-27	-50	7	1	-19	/	/
CO[C@@H]1CN(C)C(=O)c2cccc(C#N)c2OC[C@H]2O[C@H](CC[C@H]2OC)CCN(C)C(=O)[C@H]1C	/	/	/	1	/	/	/
CO[C@H]1CN(C)C(=O)c2ccc(NS(C)(=O)=O)cc2OC[C@H](C)N(C(=O)C2CC2)C[C@@H]1C	/	/	/	-2	/	/	/
CCCn1c(CC)nc([N+](=O)[O-])c1S(=O)(=O)c1ccccc1	1	-50	10*	19	-7	-12	-1
O=C(CSc1nnc(-c2cccc(F)c2)o1)N1CCOCC1	0	-26	-3	26	-37	/	/
Brc1ccccc1-n1nnc(-c2nccs2)n1	-99	-111	8.3*	?	-88	8	16*
CNC(=O)C[C@H]1CC[C@@H]2[C@@H](COc3ccc(NC(=O)Nc4cccc(Cl)c4)cc3C(=O)N2C)O1	/	/	/	-2	/	/	/
COc1cccc(-c2nnc(SCc3cccnc3)o2)c1	-62	-46	10*	23	-55	6	6.6*
CCN(CC)CCCNC(=O)c1cc2c(-c3ccc(Cl)cc3)nn(C)c2s1	-27	-18	0	-1	2	/	/
COc1ccc(S(=O)(=O)N(C)C[C@@H]2Oc3ccc(NC(=O)CCCN(C)C)cc3CC(=O)N([C@@H](C)CO)C[C@H]2C)cc1	/	/	/	0	/	/	/
CC(=O)Nc1nnc(Cc2ccccc2)s1	-4	-3	13*	-2	-6	2	1
CCn1c(SCC(N)=O)nc2ccccc2c1=O	-15	-34	8.0*	6	-1	-2	0
CN(C)CCNc1ccc(CO)c2sc3ccc(O)cc3c(=O)c12	/	/	14*	/	77*	5	11*
O=C(OCC(=O)N1CCCCCC1)c1cccnc1Cl	1	-15	2	36	-8	/	/
CCOC(=O)CNC(=S)N1CCn2c(nc3ccccc32)C1	1	5	9.8*	/	-2	-2	0
CCOC(=O)C1CCN(C(=O)c2cc3c(ccc4ccccc43)o2)CC1	-32	-160	9.0*	71*	-92	11*	7.3*
COc1ccc(CN(C)C[C@@H]2OCCCC[C@H](C)Oc3ccc(NC(=O)Cc4ccccc4)cc3C(=O)N([C@@H](C)CO)C[C@H]2C)cc1	/	/	/	-7	/	/	/
Cc1ccc(C(=O)CSc2nc3cc(S(=O)(=O)N4CCOCC4)ccc3o2)cc1	-13	-19	-3	-12	5	/	/
SMILES	Jurkat NFkB inh	697 NFkB inh	SMARCA2 activ	esBAF inh	Gli-Sufu antag	SMARCA2 conf	VP16 Luc act
c1coc(-c2nc3c4ccccc4ccn3c2Cc2ccsc2)c1	/	/	20*	/	/	16*	5
C[C@H]1CN([C@@H](C)CO)C(=O)c2cc(NS(=O)(=O)c3ccc(Cl)cc3)ccc2O[C@H]1CN(C)Cc1ccc(C(=O)Nc2ccccc2N)cc1	/	/	/	-34	/	/	/
CC(=O)Nc1nnc(COc2ccccc2)s1	-4	-14	8.4*	?	-17	4	3
CC(C1=CCCCC1)c1cnn(C)c1 (configuration not stated)	/	/	9.4*	/	/	-1	-1
CCNC(=O)C[C@H]1CC[C@H]2[C@H](COc3ccc(NC(=O)c4cc(C)on4)cc3C(=O)N2C)O1	/	/	/	2	/	/	/
COc1ccc(NC(=O)Nc2ccc3c(c2)C(=O)N([C@H](C)CO)C[C@@H](C)[C@@H](CN(C)C(=O)Nc2ccc(C(F)(F)F)cc2)O3)cc1	/	/	/	-6	/	/	/
CO[C@H]1CN(C)C(=O)c2cc(NC(=O)C3CCC3)ccc2OC[C@@H](C)N(Cc2ccncc2)C[C@H]1C	/	/	/	-2	/	/	/
CCOC(=O)c1cnc2c(ccc3ccccc32)c1NCCCN(C)C	-68	-33	19*	39	34	40*	8.1*
COc1ccc2[nH]c(C)c(CCN3C(=O)C4CC=CCC4C3=O)c2c1 (configuration not stated)	-2	5	9.1*	-1	-1	-4	-2
CCc1ccc(C(=O)CN2C(=O)NC(C)(c3ccc(C)cc3)C2=O)cc1 (configuration not stated)	6	6	9.1*	-3	-1	6	0
O=[N+]([O-])c1cccc(/C([O-])=C(/C(=S)Nc2ccccc2)[n+]2ccccc2)c1	-20	-17	8.5*	/	-10	0	6.3*
O=C(COn1nnc2ccccc21)N1CCN(Cc2ccccc2)CC1	-15	-20	10*	/	-29	4	5
COc1ccc(-c2cc(=O)n(-c3nc4ccccc4[nH]3)[nH]2)cc1	7	-2	8.4*	24	-21	18*	3
CCOc1ccc2nc(NC(=O)COC)sc2c1	-70	-122	8.0*	-12	-119	15*	13*
CCC(=O)N1C[C@H](C)[C@H](OC)CN(C)C(=O)c2cc(NC(=O)NC(C)C)ccc2OC[C@H]1C	/	/	/	-4	/	/	/
O=C1Nc2ccccc2N=C(c2ccc3c(c2)OCO3)C1N(C(=O)c1ccnc2ccccc12)c1ccccc1 (configuration not stated)	/	/	-2	12	/	/	/
CCOC(=O)c1cnn(-c2nc(-c3ccccc3)cs2)c1C(F)(F)F	18	2	1	28	-6	/	/
COC(=O)c1ccc(CC(=O)c2nc3ccccc3s2)cc1	-18	-15	10*	/	-5	8.8*	6.9*
Cc1ccc(-c2nc(C)c(C(=O)O)s2)cc1	-10	-110	11*	/	-40	9.5*	7.4*
O=C(C[C@@H]1C[C@@H]2c3cc(NC(=O)c4cccnc4)ccc3O[C@@H]2[C@@H](CO)O1)NCc1ccc(Oc2ccccc2)cc1	/	/	/	12	/	/	/
